{"source": "ChEMBL document CHEMBL4888484", "about": "“Replenishing the malaria drug discovery pipeline: Screening and hit evaluation of the MMV Hit Generation Library 1 (HGL1) against asexual blood stage Plasmodium falciparum ,using a nano luciferase reporter read-out” (2022)", "note": "Among all 4,800 compounds or so, about 420 (8.8%) showed an effect of 50% or more. This excerpt belongs to a sample that is enriched for strong results.", "data": [{"system": "Plasmodium falciparum", "test": "Confirmatory screen in NF54 nanoGlo assay, in single point, at 2uM, 72h", "type": "functional, Erythrocyte", "conditions": "timepoint 72 hour", "units": {"% Inhibition": "%"}, "values": [{"smiles": "CC[C@@H](CO)NC(=O)Nc1ccc(Cl)cc1", "% Inhibition": 6}, {"smiles": "COc1ccc([C@@]2(C)NC(=O)N(CC(=O)N3CC(=O)Nc4ccccc43)C2=O)cc1OC", "% Inhibition": 2}, {"smiles": "CC(C)c1ccc2ncnc(N[C@H]3CCc4[nH]cnc4C3)c2c1", "% Inhibition": 97}, {"smiles": "Clc1ccc(COc2ccc(CNC3CCCCC3)cc2Br)cc1", "% Inhibition": -4}, {"smiles": "CS(=O)(=O)N1C[C@@H]2CCCN2c2cc(C(F)(F)F)ccc21", "% Inhibition": 4}, {"smiles": "Cc1ccc(C(F)(F)C(=O)NCCC(=O)NS(C)(=O)=O)cc1", "% Inhibition": 49}, {"smiles": "Brc1ccc2sncc2c1", "% Inhibition": -3}, {"smiles": "CCOc1cccc(-c2ccc3nc(-c4cccc(OC)c4)c(CCC(=O)NCCc4ccc(OC)c(OC)c4)n3c2)c1", "% Inhibition": 23}, {"smiles": "COCCNC(=O)c1ccc(-n2nc(-c3nnc(C)o3)c(C)c2-c2ccc(OC)cc2)cc1", "% Inhibition": 46}, {"smiles": "COc1cccc(-c2cc(O)cc(CC[C@H]3CCCCN3)c2)n1", "% Inhibition": 73}, {"smiles": "C[C@H](C(=O)NCC1CCN(Cc2ccccc2F)CC1)C1CCOCC1", "% Inhibition": -6}, {"smiles": "CC(C)C(=O)NCC(=O)Nc1ccc(C(F)(F)F)cc1", "% Inhibition": -15}, {"smiles": "CC(C)(C)c1cc([C@H](c2ccc(Cl)cc2)N2CCCCC2)cc(C(C)(C)C)c1O", "% Inhibition": 2}, {"smiles": "CC(C)(C)OC(=O)NS(=O)(=O)Nc1nccs1", "% Inhibition": -13}, {"smiles": "CC1CC(Nc2ncnc3cc(Br)ccc23)CCN1C", "note": "(centres undefined)", "% Inhibition": 96}, {"smiles": "Cc1cc(-c2ccccc2)nc2sc(-c3ccccc3)c([O-])[n+]12", "% Inhibition": -2}, {"smiles": "Cc1ncc(C(=O)Nc2cc3c(=O)[nH]cnc3cc2F)c(C2CC2)n1", "% Inhibition": 3}, {"smiles": "O=C(Nc1c(S(=O)(=O)c2ccccc2)c2nc3ccccc3nc2n1CCc1ccccc1)c1ccc(Cl)cc1", "% Inhibition": 102}, {"smiles": "O=C(NCc1cccc(C(F)(F)F)c1)c1csc(C(=O)NC2CCCC2)n1", "% Inhibition": -14}, {"smiles": "Cc1ccc2nc3c(c(N)c2c1)CCCCN3C", "% Inhibition": -10}, {"smiles": "Oc1cc(CC[C@H]2CCCCN2)cc(-c2cnc3ccccc3n2)c1", "% Inhibition": 73}, {"smiles": "CCOc1ccc(NC(=O)c2ccc3c(c2)N(CC)[C@@H]2CCCCN2C3=O)cc1", "% Inhibition": 7}, {"smiles": "CC1CC1NC(=O)C(NS(C)(=O)=O)C(C)(C)C", "note": "(centres undefined)", "% Inhibition": 8}, {"smiles": "Cn1c2cn(-c3ccc(F)cc3)c(-c3ccccc3)c2c(=O)n1-c1ccccc1", "% Inhibition": -1}, {"smiles": "Cc1nn(Cc2ccccc2)c2c1C(c1cccc(Cl)c1Cl)c1c(C)nn(Cc3ccccc3)c1O2", "% Inhibition": 9}, {"smiles": "Nc1c(-c2nc3ccccc3[nH]2)c2nc3ccccc3nc2n1Cc1ccccc1F", "% Inhibition": 64}, {"smiles": "O=C(Nc1ccc(-c2nc3cnccc3o2)c(Cl)c1)c1sc2ccccc2c1Cl", "% Inhibition": -5}, {"smiles": "CCS(=O)(=O)N1CCN(c2c(C)n(-c3ccccc3)c(=O)n(C)c2=O)CC1", "% Inhibition": 2}, {"smiles": "COc1ccc(-c2cn(-c3ccc(OC)cc3)c(N)c2C#N)cc1", "% Inhibition": -7}, {"smiles": "Nc1noc2cc(C(F)(F)F)cnc12", "% Inhibition": 4}, {"smiles": "COc1ccc(C(=O)Nc2ccc3c(c2)C(=O)Nc2cccnc2O3)cc1OC", "% Inhibition": 46}, {"smiles": "COc1nc(-c2cccc(C(=O)NCC3CCOCC3)c2)ncc1F", "% Inhibition": 66}, {"smiles": "COCCCN(Cc1c(C)nn(-c2cccc(F)c2)c1N1CCN(C)CC1)S(=O)(=O)c1ccc2ccccc2c1", "% Inhibition": 7}, {"smiles": "Cc1nc2c(sc(=S)n2-c2ccc(Cl)c(Cl)c2)c(=O)[nH]1", "% Inhibition": -2}, {"smiles": "Cc1ccc(S(=O)(=O)c2c(C)cc(-c3ccccc3)nc2N2CCOCC2)cc1", "% Inhibition": 0}, {"smiles": "Cc1cccc(NC(=O)[C@@H](C#N)C(=O)C2CCC2)c1", "% Inhibition": 0}, {"smiles": "CCc1ccc(CN2C(=O)c3c(C(=O)OC)ncn3C[C@@]2(C)C(=O)NC2CCCC2)cc1", "% Inhibition": -6}, {"smiles": "CCOC(=O)c1ncn(C2CCCCC2)c1N", "% Inhibition": 1}, {"smiles": "N/C(CC(=O)Nc1cccc(Cl)c1)=N/O", "% Inhibition": -4}, {"smiles": "Cc1ccccc1C(=O)Cc1ncc[nH]1", "% Inhibition": 75}, {"smiles": "Cc1nsc(N[C@@H]2C=C[C@H](CO)C2)n1", "% Inhibition": -3}, {"smiles": "CN(CCNC(=O)CCc1cn(-c2ccccc2)nc1-c1ccc2c(c1)OCO2)C1CCCCC1", "% Inhibition": 52}, {"smiles": "O=C(Nc1ccc(Cl)c(Cl)c1)Nc1ccc(Cl)cc1NC(=O)Nc1ccc(Cl)c(Cl)c1", "% Inhibition": 65}, {"smiles": "N[C@@H](CO)c1cccc(Br)c1", "% Inhibition": 7}, {"smiles": "CC(C)c1ccc(Oc2cnn(-c3cccc(Cl)c3)c(=O)c2Nc2cccc(C(=O)NC3CC3)c2)cc1", "% Inhibition": 48}, {"smiles": "Cc1nnc([C@@H]2COCCN2Cc2csc(C)c2)o1", "% Inhibition": 0}, {"smiles": "COCc1nncn1C1CN(C(=O)Cc2cc(OC)cc(OC)c2)C1", "% Inhibition": -16}, {"smiles": "Cc1cc(-n2nnc3ccccc32)nc(C)n1", "% Inhibition": 4}, {"smiles": "CN(C)CCNCc1ccc(Cl)c(Cl)c1", "% Inhibition": -11}, {"smiles": "CCCn1cc(CNc2nnc(C(C)(C)C)o2)cn1", "% Inhibition": -5}, {"smiles": "Cc1cn([C@H]2C[C@@H](OC(=O)c3ccccc3)[C@@H](CO)O2)c(=O)[nH]c1=O", "% Inhibition": -6}, {"smiles": "CCNC(=O)N1CCCC[C@@]1(C)c1noc(-c2ccc(F)cc2)n1", "% Inhibition": 5}, {"smiles": "c1ccc(C2=NN(c3ccc(-c4cc(-c5ccccc5)[n+](-c5ccccc5)c(-c5ccccc5)c4)cc3)[C@H](c3ccccc3)C2)cc1", "% Inhibition": 94}, {"smiles": "CC(C)(C)OC(=O)N1CCCC(C(O)C(F)(F)F)C1", "note": "(centres undefined)", "% Inhibition": 6}, {"smiles": "Cc1nc2cccnc2n1-c1cc(C(=O)NCc2ccccc2Cl)ccc1Cl", "% Inhibition": -2}, {"smiles": "O=C(Nc1ccc(N2CCOCC2)cc1)Nc1ccc(F)cc1F", "% Inhibition": 1}, {"smiles": "CCn1cc(C(=O)O)c(=O)c2cc(F)c(N3CCN(S(=O)(=O)c4ccccc4)CC3)cc21", "% Inhibition": -10}, {"smiles": "Cc1ccc(OCC(=O)Nc2ccc(N3CCn4c(nc5ccccc54)C3)cc2Cl)cc1", "% Inhibition": -17}, {"smiles": "CC(C)(C)c1ccc(-c2cc(C[C@H]3CNCC[C@H]3CC(=O)NCCN3CCOCC3)no2)cc1", "% Inhibition": 9}, {"smiles": "O=C(NC1CCN(Cc2ccccc2)CC1)c1cnn2c(-c3ccc4c(c3)OCO4)ccnc12", "% Inhibition": 3}, {"smiles": "NC1CC(NCCc2cccc3cccnc23)c2ccccc21", "note": "(centres undefined)", "% Inhibition": 43}, {"smiles": "CC1(C)C[C@@H](NC(=O)c2cc3[nH]cnc3cc2F)CCO1", "% Inhibition": 7}, {"smiles": "N#Cc1cccc(-c2n[nH]c3c2CN(c2ccc(-c4ccccc4)nn2)CC3)c1", "% Inhibition": 85}, {"smiles": "COc1ccc(S(=O)(=O)Nc2c(C)nc3ncnn3c2O)cc1", "% Inhibition": -18}, {"smiles": "Cc1cccc2ncnc(N(C)[C@@H](C)Cc3ccc(O)cc3)c12", "% Inhibition": 79}, {"smiles": "CCC(=O)Nc1nc2c(OC)cc(NS(=O)(=O)c3c(C)noc3C)cc2s1", "% Inhibition": -4}, {"smiles": "O=C(C[C@H]1CCN(C(=O)Nc2ccccc2)C1)NC1CC1", "% Inhibition": -6}, {"smiles": "Cc1nn(C)c(NC(=O)Nc2cccc(Cl)c2)c1C1=CCCCC1", "% Inhibition": -5}, {"smiles": "O=C(CNC(=O)[C@H]1CC[C@H](CNS(=O)(=O)c2ccccc2)CC1)N1CCN(c2ccccc2)CC1", "% Inhibition": 4}, {"smiles": "COc1ccc(N2CCN(C(=O)c3ccc(F)cc3)[C@@H](C)C2=O)cc1", "% Inhibition": 5}, {"smiles": "CCCc1nc(N2CCCN(C(=O)C3CCCCC3)CC2)c2c(C)nn(-c3ccccc3)c2n1", "% Inhibition": 0}, {"smiles": "Cc1cc(Br)ccc1N1CC[C@@H](C(=O)NC2CC2)C1=O", "% Inhibition": 2}, {"smiles": "COc1ccc2[nH]c(-c3nnc(Cn4c(C)cc5ccccc54)s3)cc2c1", "% Inhibition": 2}, {"smiles": "O=C(C[C@H]1CCCN1c1ccnc(C2CC2)n1)c1ccco1", "% Inhibition": 3}, {"smiles": "O=C(Nc1ccncc1)c1ccc2ccccc2n1", "% Inhibition": 0}, {"smiles": "Nc1nc(N2CCN(c3ccc(F)c(Cl)c3)CC2)cc([C@H]2C[C@@H](N)C2)n1", "% Inhibition": 32}, {"smiles": "Cc1ccsc1NC(=O)OC(C)(C)C", "% Inhibition": 1}, {"smiles": "Cc1cc(S(=O)(=O)NC(=O)CCC(C)C)c(C)o1", "% Inhibition": -7}, {"smiles": "Cc1cc(C(=O)N[C@@H](C)c2nc(-c3cccnc3)cs2)cc(O)n1", "% Inhibition": 53}, {"smiles": "CCn1cc2c(n1)c(=O)n(Cc1ccc(C)cc1)c(=O)n2CC(=O)Nc1ccc(C)cc1C", "% Inhibition": -10}, {"smiles": "CC1(C)Cc2nc3ccccc3c(NCc3ccccc3)c2[C@@H](O)C1", "% Inhibition": 44}, {"smiles": "Cc1cnccc1NCCNC1CCN(c2ccc(Cl)cc2)CC1", "% Inhibition": 99}, {"smiles": "c1ccc(N2CCN(CCN[C@H]3CCc4cc5c(cc43)CCC5)CC2)cc1", "% Inhibition": 8}, {"smiles": "O=C1c2ccccc2C(c2ccc(NC(=O)c3cccc4ccccc34)cc2)(c2ccc(NC(=O)c3cccc4ccccc34)cc2)c2ccccc21", "% Inhibition": 83}, {"smiles": "c1cc(Cn2cnc3c2CCCC3)cs1", "% Inhibition": -15}, {"smiles": "COc1ccc2c(c1)[n+](CC(=O)c1ccc(-c3ccc(Br)cc3)cc1)c(CO)n2C", "% Inhibition": 46}, {"smiles": "COc1ccc(-c2cc(C(F)(F)F)nc(-n3nc(-c4cccc(OC)c4)c(Cl)c3-c3cccc(OC)c3)n2)cc1", "% Inhibition": 84}, {"smiles": "Cc1cc(C#N)cc(C)c1Oc1nc(Nc2ccc(C#N)cc2Br)nc(N)c1Br", "% Inhibition": -9}, {"smiles": "Cc1cccc(NC(=O)NCCn2nnc3cc(S(=O)(=O)N4CCCC4)ccc32)c1C", "% Inhibition": -1}, {"smiles": "CCCNC(=O)CNC(=NC1CC1)NCc1ccccc1C", "% Inhibition": -3}, {"smiles": "c1ccc2oc(N3CCCCCCC3)nc2c1", "% Inhibition": -5}, {"smiles": "O=C(C[C@H]1CCC(=O)N(Cc2ccccc2)CC1)NC1CCN(Cc2ccccc2)CC1", "% Inhibition": -1}, {"smiles": "COc1ccc2oc(-c3ccc(CNC(=O)c4ccccc4)cc3)nc2c1", "% Inhibition": -5}, {"smiles": "CCNC(=O)C1Cc2ccc(OC)cc2N2CCN(c3ccc(OC)cc3)CC12", "note": "(centres undefined)", "% Inhibition": 2}, {"smiles": "CN(C(=O)c1ccccc1Br)C(C)(C)C", "% Inhibition": -10}, {"smiles": "Cc1cc(C(=O)N[C@@H](C)CO)c(C)n1-c1nccs1", "% Inhibition": -19}, {"smiles": "CCN(CC)CCn1c2ccccc2n2cc(-c3ccc(Br)cc3)nc12", "% Inhibition": 59}, {"smiles": "CC(C)(C)c1ccc(-c2ccc(C(=O)NCC3(O)CCOCC3)o2)cc1", "% Inhibition": 0}, {"smiles": "C[C@](O)(CNC(=O)Cn1nc2ccccn2c1=O)c1cccs1", "% Inhibition": -1}]}]}
